Drawing on PubChem BioAssay (Tox21), this text covers Potency and activation for 20 molecules.

Test [1] can be described thus: qHTS assay to identify small molecule antagonists of the retinoic acid receptor (RAR) signaling pathway (AID 1159552; also: nearly all actives have a fitted effect of over 50% in size). In short, it runs like this: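 Test chemicals and DMSO controls were pin-transferred onto C3RL4 cells a day after seeding; retinol (1 uM final) followed at once. Luminescent reporter output was quantified after 6 hr of co-incubation and 30 min with detection reagent.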

For test [2], the target named is Luciferin 4-monooxygenase (Photinus pyralis) (UniProt P08659). Kind of test: qHTS assay to identify small molecule inhibitors of firefly luciferase (AID 1224835). Also: nearly all actives have a fitted effect of over 25% in size. In a few lines:
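Inhibition of purified Photinus luciferase is measured by luminescence. Substrate levels (D-luciferin, ATP) sit at their KM values. Each compound is tested in a concentration series.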

Test [3] concerns the target Nuclear receptor subfamily 1 group I member 3 (Homo sapiens) (UniProt Q14994). The test can be described thus: qHTS assay to identify small molecule antagonists of the constitutive androstane receptor (CAR) signaling pathway (AID 1224838).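 Also: HepG2 cells stably expressing hCAR with CYP2B6 luciferase reporter stimulated by CITCO; nearly all actives have a fitted effect of over 40% in size.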 In short, it runs like this: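 Luminescence from a CYP2B6-2.2kb promoter reporter in hCAR-expressing HepG2 cells reflects CAR signaling. Cells received compounds at 15 concentrations and 50 nM CITCO (final), then incubated 24 h at 37 C/5% CO2.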

A short description of test [4]: qHTS assay to identify small molecule agonists of the estrogen related receptor signaling pathway with the pleiotropic PPARgamma coactivator (PGC) from Tox21 10K library (AID 1224842). Also: nearly all actives have a fitted effect of over 15% in size. In a few lines: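 Luminescence from One-Glo (30 min, room temperature) measured after PGC/ERR cells had 18 h at 37 C with pinned compound (23 nL in DMSO). Cells had been seeded at 2,000 per well and pre-incubated 6 h.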

Test [5] is described as follows: qHTS assay to identify small molecule agonists of the hypoxia (HIF-1) signaling pathway - cell viability counter screen (AID 1224844; calls by dose curve; also: nearly all actives have a fitted effect of over 50% in size). In short, it runs like this: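 Viability counter screen: HRE-bla ME-180 cells plated 5 hrs before compound addition, treated 17 hrs at 37C and 5% CO2, then CellTiter-Glo added after the FRET reporter read; luminescence after 30 min.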

Test [6] concerns the target Nuclear receptor subfamily 1 group I member 3 (Homo sapiens) (UniProt Q14994). The test can be described thus: qHTS assay to identify small molecule agonists of the constitutive androstane receptor (CAR) signaling pathway (AID 1224839). Also: nearly all actives have a fitted effect of over 15% in size.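 As to activation: HepG2 cells stably carrying human CAR and a CYP2B6 luciferase reporter; series mostly up to about 92 µM.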 In a few lines:
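Compounds tested at 15 concentrations on HepG2 cells stably harbouring hCAR and CYP2B6-2.2kb reporter constructs, co-treated with PK11195 (0.75 uM final), 24 h at 37 C; luminescent reporter signal quantified.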

The nature of test [7]: qHTS assay to identify small molecule antagonists of the estrogen related receptor signaling pathway with the pleiotropic PPARgamma coactivator (PGC) from Tox21 10K library (AID 1224841; call rule not given here; also: actives are mostly falling curves and most rising ones were filed inactive; nearly all actives have a fitted effect of over 50% in size). In short, it runs like this:
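Cells stably carrying the PGC/ERR reporter, seeded at 2,000 per well, received pin-transferred compounds 6 h post-plating. Exposure lasted 18 h at 37 C. Signal: One-Glo luminescence.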

The target of test [8] is Thyrotropin receptor (Homo sapiens) (UniProt P16473). The test can be described thus: qHTS assay to identify small molecule agonists of the thyroid stimulating hormone receptor (TSHR) signaling pathway (AID 1224843; calls by dose curve; also: nearly all actives have a fitted effect of over 45% in size). In a few lines: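 Agonist activity read as cAMP rise via d2/cryptate HTRF competition, 1 h room-temperature detection, in HEK293 cells expressing TSHR. Fifteen-point titrations, each run in triplicate, with a 30 min room-temperature incubation beforehand.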
Chain of Thyrotropin receptor (Homo sapiens) (P16473 whole entry, looked up): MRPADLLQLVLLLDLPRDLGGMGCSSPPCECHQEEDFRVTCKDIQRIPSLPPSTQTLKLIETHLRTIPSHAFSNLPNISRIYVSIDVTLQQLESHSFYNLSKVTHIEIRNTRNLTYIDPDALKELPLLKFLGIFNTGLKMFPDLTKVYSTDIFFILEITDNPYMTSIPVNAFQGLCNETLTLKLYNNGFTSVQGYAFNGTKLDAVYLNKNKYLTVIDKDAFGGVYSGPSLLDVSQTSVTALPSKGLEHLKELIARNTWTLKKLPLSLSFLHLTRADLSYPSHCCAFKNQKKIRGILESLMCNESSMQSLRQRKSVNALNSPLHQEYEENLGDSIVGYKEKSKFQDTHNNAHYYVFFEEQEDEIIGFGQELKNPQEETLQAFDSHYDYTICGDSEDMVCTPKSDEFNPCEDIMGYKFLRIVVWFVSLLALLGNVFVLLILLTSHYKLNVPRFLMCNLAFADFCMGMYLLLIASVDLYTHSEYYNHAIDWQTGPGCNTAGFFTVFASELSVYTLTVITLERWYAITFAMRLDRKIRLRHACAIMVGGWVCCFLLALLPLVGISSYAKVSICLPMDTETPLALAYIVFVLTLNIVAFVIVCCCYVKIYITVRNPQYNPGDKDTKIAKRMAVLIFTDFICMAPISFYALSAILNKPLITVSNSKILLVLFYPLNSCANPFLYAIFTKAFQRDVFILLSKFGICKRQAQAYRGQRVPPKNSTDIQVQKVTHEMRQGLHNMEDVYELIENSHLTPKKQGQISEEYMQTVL

A short description of test [9]: qHTS assay to identify small molecule antagonists of the constitutive androstane receptor (CAR) signaling pathway - cell viability counter screen (AID 1224837). Also: nearly all actives have a fitted effect of over 45% in size. In a few lines:
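Cells are seeded, rested 4 hr at 37 C/5% CO2, dosed with compound (15-point series) and 50 nM CITCO, incubated a further 23 hr, and then CellTiter-Fluor reagent is added before fluorescence is read. The line is HepG2 with stable hCAR and CYP2B6-2.2kb.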

Test [10] can be described thus: qHTS assay to identify small molecule antagonists of the estrogen related receptor signaling pathway with the pleiotropic PPARgamma coactivator (PGC) from Tox21 10K library - cell viability counter screen (AID 1224840; active = well fitted cell-killing curve with a large enough effect in the repeat runs, not every such curve was filed as active; also: nearly all actives have a fitted effect of over 40% in size). In short, it runs like this:
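Cell viability is measured by CellTiter-Fluor fluorescence in PGC/ERR cells that receive compounds after a 6-hour attachment period and are then incubated 17.5 hours at 37 C.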

The nature of test [11]: qHTS assay to identify small molecule agonists of H2AX (AID 1224845; active = well fitted activation curve with a large enough effect in the signal ratio in the repeat runs, not every such curve was filed as active; the % refers to the signal ratio). In short, it runs like this:
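Phospho-H2AX Ser139 measured by HTRF (ex 320 nm; em 665 and 620 nm) after 24 hr antibody incubation. Compounds, 15 concentrations, 0.76% DMSO, were applied to CHO-K1 cells for 3hr at 37C before lysis.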

A short description of test [12]: qHTS assay to identify small molecule antagonists of the estrogen related receptor (ERR) signaling pathway from Tox21 library - cell viability counter screen (AID 1224834). Also: nearly all actives have a fitted effect of over 30% in size. In short, it runs like this:
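Compounds in DMSO were pinned onto ERR cells that had been incubated for 6 h, and the plates were held at 37 C for 17.5 h. CellTiter-Fluor reagent was then added and fluorescence was measured after 30 min.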

Test [13] in a line: qHTS assay to identify small molecule agonists of the constitutive androstane receptor (CAR) signaling pathway - cell viability counter screen (AID 1224836). Also: nearly all actives have a fitted effect of over 45% in size. In a few lines: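 23 h treatment, 37 C, 5% CO2. Cell line: HepG2 stably expressing hCAR with a CYP2B6-2.2kb construct. Co-treatment: PK11195, 0.75 uM final. Read-out: CellTiter-Fluor fluorescence intensity.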
Test [14] is described as follows: qHTS assay to identify small molecule agonists of the retinoic acid receptor (RAR) signaling pathway (AID 1159553). In short, it runs like this:
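Quantitative high-throughput format: the Tox21 10K library was tested on C3RL4 RARE-luciferase cells for 6 hr at 37 C and 5% CO2, with luminescence measured after a 30 min room-temperature reagent step.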

Values joined by “and” are separate entries in the source; they are usually repeats but may differ in a detail not shown here. Equal entries are not always repeated. Records with an inconclusive call do not appear. Values without a mark were called inactive. Active and inactive are the calls of the source. Unless noted, calls follow the shape of the dose curve; as a rule, active = well fitted curve in the direction sought with a large enough effect in the repeat runs; inconclusive = weak or mixed curves; inactive = no such curve, though single readings can be large; an effect the other way counts as inactive or inconclusive.
% is scaled to controls: 0 for no effect and ±100 for the full control effect; potency is read from the fitted curve at half-maximal effect.

Chain of Luciferin 4-monooxygenase (Photinus pyralis) (P08659 whole entry, looked up): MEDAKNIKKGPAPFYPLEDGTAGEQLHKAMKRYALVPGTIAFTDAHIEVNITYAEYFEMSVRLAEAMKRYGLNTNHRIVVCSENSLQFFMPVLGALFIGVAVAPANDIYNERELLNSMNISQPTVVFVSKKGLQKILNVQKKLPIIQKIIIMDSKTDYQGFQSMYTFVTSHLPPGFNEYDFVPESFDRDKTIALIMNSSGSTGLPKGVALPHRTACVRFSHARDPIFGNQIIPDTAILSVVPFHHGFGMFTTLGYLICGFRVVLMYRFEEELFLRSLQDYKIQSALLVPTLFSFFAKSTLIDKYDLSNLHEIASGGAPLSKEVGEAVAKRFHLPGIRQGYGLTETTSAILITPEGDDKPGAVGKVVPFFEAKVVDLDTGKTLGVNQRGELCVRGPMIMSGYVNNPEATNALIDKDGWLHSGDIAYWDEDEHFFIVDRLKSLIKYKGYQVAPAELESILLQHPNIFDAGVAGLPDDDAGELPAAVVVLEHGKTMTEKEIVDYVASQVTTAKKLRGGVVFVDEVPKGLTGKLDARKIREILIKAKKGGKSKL
Chain of Nuclear receptor subfamily 1 group I member 3 (Homo sapiens) (Q14994 whole entry, looked up): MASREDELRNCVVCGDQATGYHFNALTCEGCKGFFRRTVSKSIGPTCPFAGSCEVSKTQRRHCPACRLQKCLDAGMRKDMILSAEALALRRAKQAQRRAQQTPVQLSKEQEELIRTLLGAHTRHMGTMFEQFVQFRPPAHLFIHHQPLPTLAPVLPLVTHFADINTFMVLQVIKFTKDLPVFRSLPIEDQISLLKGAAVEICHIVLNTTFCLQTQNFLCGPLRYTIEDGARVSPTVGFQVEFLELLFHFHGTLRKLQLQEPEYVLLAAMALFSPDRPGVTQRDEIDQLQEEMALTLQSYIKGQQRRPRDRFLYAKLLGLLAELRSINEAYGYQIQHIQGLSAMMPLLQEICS

Regarding `CC1(c2ccc(Oc3ccccc3)cc2)OC(=O)N(Nc2ccccc2)C1=O` (centres undefined), the Potency in [1] was 27.5 µM (active); in test [5], 22 µM (active). Moreover, the Potency result in test [2], in [3] and in test [4] was “inactive” in each case.
For the molecule `Nc1ccc(Cc2ccc(N)c(Cl)c2)cc1Cl`, the Potency result in test [3], in test [4] and in test [8] was “inactive” each time. Moreover, the Potency was 16.7 µM (active) in test [6] and 13.2 µM (active) in test [7].
With `N#Cc1c(-c2ccc(Cl)cc2)[nH]c(C(F)(F)F)c1Br`, the Potency was 0.545 µM (active) in test [1], 1.22 µM (active) in [9], 0.969 µM (active) in [3] and 1.54 µM (active) in test [10]. The Potency result in test [6], in test [4], in test [8], in [5] and in test [11] was “inactive” in each case.
As for `CC[C@H](C)[C@H]1O[C@]2(C=C[C@@H]1C)C[C@@H]1C[C@@H](C/C=C(\C)[C@@H](O[C@H]3C[C@H](OC)[C@@H](O[C@H]4C[C@H](OC)[C@@H](O)[C@H](C)O4)[C@H](C)O3)[C@@H](C)/C=C/C=C3\CO[C@@H]4[C@H](O)C(C)=C[C@@H](C(=O)O1)[C@]34O)O2`, the Potency is 32.2 µM (active) in test [1]; 16.1 µM (active) in [12]; 32.2 µM (active) in test [13]; 32.2 µM (active) in test [9]; 40.5 µM (active) in test [3]; 28.7 µM (active) in [10]. Besides, the Potency in test [5] was 28.9 µM (active). The Potency entry in test [2], in test [6], in [4] and in [11] was “inactive” each time.
Consider `CCc1nn(C)c(C(=O)NCc2ccc(C(C)(C)C)cc2)c1Cl`, for which the Potency was 27.3 µM (active) in [1] and 30.6 µM (active) in test [12]. Also, the Potency result in test [2], in test [9], in [6] and in test [4] was “inactive” throughout.
In the case of `C[CH2][Hg][N]1C(=O)C2C(C1=O)C1(Cl)C(Cl)=C(Cl)C2(Cl)C1(Cl)Cl` (centres undefined), the Potency in [1] was 11.6 µM (active); in [12] it was 13 µM (active); in test [2], 5.35 µM (active); in [13], 14.6 µM (active); in test [3] it was 11.6 µM (active); in test [10] it was 13 µM (active). The Potency in test [5] was 2.33 µM (active); in test [11] it was 10.7 µM (active). Further, the activation in test [6] is -23.5% [at 19 µM]; in [8], -16.4% [at 19 µM].
On to `Cc1cc(N=Nc2ccccc2C)ccc1N`, for which the Potency entry in test [1], in test [7] and in test [5] was “inactive” throughout. The Potency was 864 nM (active) and 1.22 µM (active) in [14]; 27.3 µM (active) in test [12]; 5.64 µM (active) and 6.33 µM (active) in test [2]; 17.2 µM (active) and 1.09 µM (active) in test [13]; 3.06 µM (active) in [9]; 30.6 µM (active) and 48.6 µM (active) in test [6]. In addition, the Potency in [10] was 38.6 µM (active) and 27.3 µM (active); in [4], 4.33 µM (active) and 2.43 µM (active).
Consider `O=C(CCl)Nc1ccccc1`, for which the Potency in test [12] was 30.6 µM (active); in [13], 48.6 µM (active); in [10] it was 24.3 µM (active); in test [7] it was 8.63 µM (active). The Potency entry in test [2], in [6], in test [4] and in test [8] was “inactive” throughout.
As to `CCCCN(CCCC)C(=S)[S-].CCCCN(CCCC)C(=S)[S-].[Zn+2]`, the Potency is 15.3 µM (active) in test [12]; 21.7 µM (active) in [13]; 21.7 µM (active) in test [9]; 13.7 µM (active) in test [10]; 15.5 µM (active) in [5]. The Potency entry in test [2] and in test [11] was “inactive” each time.
As to `CCCOCC(=Nc1ccc(Cl)cc1C(F)(F)F)n1ccnc1`, the Potency result in test [14], in [2], in test [3], in [5] and in test [11] was “inactive” in each case. Moreover, the results for the Potency in [12], in test [6] and in test [8] were 54.4 µM (active), 48.5 µM (active) and 54.4 µM (active), respectively.
As for `CC1CCC(C(C)C)C(OC(=O)c2ccccc2N)C1` (centres undefined), the Potency entry in [2], in test [13], in test [9], in [3], in [4] and in test [8] was “inactive” throughout. For the same molecule, the Potency in test [5] was 38.4 µM (active); in test [11], 88.5 µM (active).
In the case of `Clc1ccc(CO/N=C(\Cn2ccnc2)c2ccc(Cl)cc2Cl)c(Cl)c1`, the Potency in test [12] was 26.6 µM (active). For the same molecule, the Potency result in [2], in test [9] and in test [3] was “inactive” each time.
Consider `Oc1ccc(C2(c3ccc(O)cc3)c3ccccc3-c3ccccc32)cc1`, for which the Potency is 68.6 µM (active) in test [12], 61.1 µM (active) in test [9], 61.1 µM (active) in test [10] and 54.5 µM (active) in test [8]. Further, the Potency entry in test [2] and in [4] was “inactive” each time.
In the case of `CN(C)C(=S)S`, the Potency in [12] was 9.89 µM (active) and 3.83 µM (active) and 13.7 µM (active); in test [13], 19.7 µM (active) and 6.81 µM (active) and 27.3 µM (active); in test [9] it was 27.9 µM (active) and 7.64 µM (active) and 27.3 µM (active); in [10], 2.15 µM (active) and 12.2 µM (active); in [5], 1.41 µM (active) and 4.86 µM (active) and 4.36 µM (active); in test [11] it was 29 µM (active) and 4.47 µM (active).
Turning to `O=CC(Br)(Br)Br`, the Potency in test [1] is 27.2 µM (active); in [12], 24.3 µM (active); in test [2], 17.8 µM (active); in [13], 30.5 µM (active); in test [9], 27.2 µM (active); in [3], 30.5 µM (active). Also, the figures for the Potency in test [10], in test [8] and in test [11] were 15.3 µM (active), 30.5 µM (active) and 31.8 µM (active), respectively. In test [6], the Potency entry is “inactive”.
With `CC(C)OC(=S)S`, the Potency result in [12], in [2] and in [13] was “inactive” each time. Further, in test [11], the Potency is 35.7 µM (active).
Take `COc1cccc2c1C(=O)c1c(O)c3c(c(O)c1C2=O)C[C@@](O)(C(=O)CO)CC3OC1CC(N2CCOC(OC)C2)C(O)C(C)O1` (some centres undefined): the Potency is 0.106 µM (active) in [1], 0.119 µM (active) in test [13], 0.106 µM (active) in test [9] and 0.0298 µM (active) in [3]. The Potency result in test [6], in test [10], in test [4] and in test [8] was “inactive” in each case.
Take `CC(C)CC(C)Nc1ccc(Nc2ccccc2)cc1` (centres undefined): the Potency entry in test [1], in test [14] and in test [4] was “inactive” each time. The Potency in [2] was 39.3 µM (active); in [10], 67.4 µM (active).
Consider `[CH3][Hg][Cl]`, for which the Potency result in [1], in [6] and in test [8] was “inactive” throughout. Besides, the Potency in test [12] is 60.9 µM (active); in test [2], 5.62 µM (active); in test [13] it was 24.3 µM (active); in test [10], 38.5 µM (active); in test [5], 10.9 µM (active).
For the molecule `O=C(CBr)c1ccc(O)cc1`, the Potency in test [1] was 54.5 µM (active). For the same molecule, the Potency result in [13], in test [7], in test [4] and in test [5] was “inactive” in each case.
